In PubChem BioAssay one finds z-score and composite z-score data, which are given here for 13 molecules.

The source made the active and inactive calls. Unless noted, the rule behind the calls is not given here.

The nature of assay [1]: resazurin metabolic signal in HepG2 cells – cell-based, resazurin fluorescence, 24 h, PK04 Diversity Set, profiling panel (AID 1172). Note: test concentration not given here. The following applies: HepG2 viability, higher = more signal.
The nature of assay [2]: budding yeast growth changes without added modifier – OD600, strain BY4716, 24 h, basal condition, primary screen (AID 1173). The conditions noted are these: S. cerevisiae BY4716 growth, OD600, 24 h; higher = more signal, called active from +8 up or from −8 down.
Assay [3] can be described thus: viability profiling in MM1S myeloma cells – cell-based, resazurin fluorescence, basal, 24 h, PK04 Diversity Set, profiling panel (AID 1174).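 Note: MM1S multiple myeloma cell line; test concentration not given here.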 The conditions noted are these: higher = more signal, called active from +8 up or from −8 down. For orientation: Resazurin is reduced to fluorescent resorufin, in cell work by metabolically active cells.
The target of assay [4] is Dihydroorotate dehydrogenase (quinone), mitochondrial (Plasmodium falciparum (isolate 3D7)) (UniProt Q08210). Put plainly: inhibition of P. falciparum DHODH – biochemical, C-terminal His tag, absorbance 600 nm, primary screen (AID 1175).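 Note: recombinant parasite enzyme with a five histidine tag at its C terminus; test concentration not given here.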 The following applies: PfDHODH enzyme, DCIP absorbance 600 nm; higher = more signal, called active from +8 up or from −8 down.
Chain of Dihydroorotate dehydrogenase (quinone), mitochondrial (Plasmodium falciparum (isolate 3D7)) (Q08210 whole entry, looked up): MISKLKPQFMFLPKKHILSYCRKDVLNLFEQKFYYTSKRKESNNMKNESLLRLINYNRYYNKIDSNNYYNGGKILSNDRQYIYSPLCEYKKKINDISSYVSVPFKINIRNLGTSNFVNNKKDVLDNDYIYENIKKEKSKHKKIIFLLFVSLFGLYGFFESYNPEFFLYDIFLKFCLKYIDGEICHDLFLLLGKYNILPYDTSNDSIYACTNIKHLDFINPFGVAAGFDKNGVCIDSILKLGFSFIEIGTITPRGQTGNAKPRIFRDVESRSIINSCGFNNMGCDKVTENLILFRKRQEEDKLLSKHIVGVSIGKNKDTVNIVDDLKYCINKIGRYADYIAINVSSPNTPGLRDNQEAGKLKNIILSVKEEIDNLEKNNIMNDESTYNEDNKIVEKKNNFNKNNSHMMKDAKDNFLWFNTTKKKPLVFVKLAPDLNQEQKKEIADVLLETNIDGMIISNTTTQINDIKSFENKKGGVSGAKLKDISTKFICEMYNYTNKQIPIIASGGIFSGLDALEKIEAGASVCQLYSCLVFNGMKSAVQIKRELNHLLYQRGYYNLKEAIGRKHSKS
A short description of assay [5]: inhibition of PAO1 biofilm formation – strain PAO1, LB-PBS medium, absorbance 600 nm, primary screen (AID 1176). Note: test concentration not given here. The following applies: P. aeruginosa PAO1 growth/biofilm, A600, 12 h; higher = more signal.
The nature of assay [6]: growth modulation of vineyard yeast isolate – strain RM11-1a, OD600, basal, 24 h, primary screen (AID 1177).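 Note: cultures grown under basal conditions with no added stressor; test concentration not given here.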 The following applies: S. cerevisiae RM11-1a growth, OD600, 24 h; higher = more signal, called active from +8 up or from −8 down.
A short description of assay [7]: growth of efflux-deficient E. coli DRC39 – strain DRC39, OD650, 24 h, E. coli filamentation inducers, primary screen (AID 1178).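 Note: growth measured as culture turbidity by optical density at 650 nm; test concentration not given here.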 The conditions noted are these: E. coli DRC39 acrAB, higher = more signal, called active from +8 up or from −8 down.
A short description of assay [8]: growth of efflux-deficient E. coli DRC39 – strain DRC39, OD650, 48 h, E. coli filamentation inducers, primary screen (AID 1179).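 Note: screen aims at cell division blockers that make cells filament.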 The following applies: E. coli DRC39 delta-acrAB growth, higher = more signal, called active from +8 up or from −8 down.
Assay [9] can be described thus: viability profiling in RPMI8226 myeloma cells – cell-based, resazurin fluorescence, basal, 24 h, PK04 Diversity Set, profiling panel (AID 1180).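 Note: RPMI8826 multiple myeloma cell line at 5000 cells per well; test concentration not given here.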 The following applies: higher = more signal.
For assay [10], the target named is E3 ubiquitin-protein ligase XIAP (Homo sapiens) (UniProt P98170). Briefly: small molecules binding XIAP protein – biophysical, small-molecule microarray, fluorescence 635 nm, primary screen (AID 1181).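 Note: score merges 667 nm emission and signal to noise over triplicate slides.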 The following applies: higher = more signal.
Chain of E3 ubiquitin-protein ligase XIAP (Homo sapiens) (P98170 whole entry, looked up): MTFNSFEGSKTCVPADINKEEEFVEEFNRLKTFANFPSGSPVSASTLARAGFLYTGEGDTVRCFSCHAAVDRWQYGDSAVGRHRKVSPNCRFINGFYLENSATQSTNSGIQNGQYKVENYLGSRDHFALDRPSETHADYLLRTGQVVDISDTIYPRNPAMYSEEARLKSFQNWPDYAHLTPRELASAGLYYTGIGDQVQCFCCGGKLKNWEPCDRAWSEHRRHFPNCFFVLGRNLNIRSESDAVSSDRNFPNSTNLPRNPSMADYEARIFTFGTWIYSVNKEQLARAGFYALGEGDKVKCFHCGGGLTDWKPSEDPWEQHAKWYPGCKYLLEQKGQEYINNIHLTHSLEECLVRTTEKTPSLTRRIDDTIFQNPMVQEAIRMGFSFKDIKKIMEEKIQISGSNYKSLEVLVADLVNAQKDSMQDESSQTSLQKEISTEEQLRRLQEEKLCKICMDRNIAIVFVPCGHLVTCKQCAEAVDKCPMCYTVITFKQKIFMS

With `COc1ccc([Si](C)(C)[C@@H]2[C@@H](CC(=O)N3CCC[C@H]3CO)O[C@]3(C(=O)N(Cc4cccc(N5CCC5=O)c4)c4ccccc43)[C@H]2C)cc1`, the z-score was -1.1 in [1]; -0.0905 (inactive) in [2]; -2.64 (inactive) in assay [3]; 1.19 (inactive) in assay [5]; 1.03 (inactive) in [6]; 0.52 (inactive) in [7]. Also, the z-score is 0.388 (inactive) in assay [8] and -3.51 in [9]. In addition, the values for the composite z-score in assay [4] and in [10] were -3.15 (inactive) and -0.152, respectively.
For the molecule `CN1C(=O)C2C=CC(C(O)C(c3ccccc3)c3ccccc3)N(NC(=O)OC(C)(C)C)C2C1=O` (stereo not given), the z-score in assay [1] was -0.889; in assay [2] it was -4.58 (inactive); in assay [3], -0.861 (inactive); in assay [5] it was 0.791 (inactive); in [6] it was 0.225 (inactive); in assay [7] it was -0.963 (inactive). For the same molecule, the z-score in [8] was -0.577 (inactive); in [9], -0.962. Moreover, the composite z-score in assay [4] is -1.08 (inactive); in [10], 0.497.
As for `COC(=O)[C@H](C)NC(=O)[C@@H](C)CO`, the z-score in [1] was -1.1; in [2], -0.0616 (inactive); in [3] it was -1.15 (inactive); in assay [5], -0.351 (inactive); in assay [6], 0.312 (inactive); in [7], -1.45 (inactive). For the same molecule, the z-score in assay [8] is -0.489 (inactive); in assay [9], -0.855. The composite z-score was 0.38 (inactive) in [4] and -0.102 in assay [10].
`O=C1[C@H]2[C@H]3[C@H](O)[C@H](O)CC(=NOCc4ccccc4)[C@H]3CC[C@H]2C(=O)N1C[C@@H]1CCCO1`: the z-score was 0.648 in assay [1]; 0.243 (inactive) in [2]; 0.18 (inactive) in assay [3]; 0.696 (inactive) in assay [5]; -0.485 (inactive) in [6]; -0.359 (inactive) in [7]. Further, the z-score in assay [8] is -0.103 (inactive); in assay [9] it was -0.323. Besides, the composite z-score was -0.279 (inactive) in [4] and -0.0773 in assay [10].
For `CC(C)=NOCc1ccc(-c2cc(-c3ccccc3)no2)cc1`, the z-score in assay [1] was -0.503; in [2], 0.288 (inactive); in assay [3], -0.284 (inactive); in assay [5], -0.446 (inactive); in assay [6], -0.194 (inactive); in assay [7] it was 0.302 (inactive). Moreover, the z-score in assay [8] is 0.387 (inactive); in assay [9], -0.424. Besides, the values for the composite z-score in assay [4] and in assay [10] were 0.21 (inactive) and 0.103, respectively.
On to `COC(=O)[C@@H]1N=C(c2ccc(OCCCO)cc2)O[C@@H]1c1ccccc1N=[N+]=[N-]`, for which the z-score in [1] was 1.92; in [2], -4.88 (inactive); in assay [3], 0.856 (inactive); in [5], 1.2 (inactive); in assay [6], -0.82 (inactive); in assay [7] it was 2.09 (inactive). The z-score in [8] was 0.995 (inactive); in assay [9], 0.0154. For the same molecule, the composite z-score is 0.458 (inactive) in assay [4] and 0.267 in assay [10].
As for `CCN1C(=O)[C@H]2[C@H]3[C@H](O)[C@H](O)CC(=NOCC=C(C)CCC=C(C)C)[C@H]3CC[C@H]2C1=O`, the z-score was -0.337 in assay [1]; -0.327 (inactive) in assay [2]; -0.944 (inactive) in assay [3]; 0.164 (inactive) in [5]; -0.414 (inactive) in assay [6]; 0.445 (inactive) in [7]. Also, the z-score in assay [8] was 0.314 (inactive); in [9] it was -1.23. In addition, the values for the composite z-score in [4] and in assay [10] were -0.962 (inactive) and -0.0988, respectively.
For `COC(=O)[C@@H]1CCCN1C(=O)[C@@H](C)CO`, the z-score in assay [1] is -0.337; in assay [2], -1.06 (inactive); in assay [3] it was -0.379 (inactive); in assay [5] it was 0.0372 (inactive); in [6], -0.213 (inactive); in assay [7] it was -1.47 (inactive). Moreover, the z-score is -2.18 (inactive) in assay [8] and -0.376 in [9]. Moreover, the composite z-score was -2.93 (inactive) in [4] and -0.0415 in assay [10].
Consider `CCCNC(=O)[C@@H]1c2ccccc2C(=O)N(c2ccc(C)cn2)[C@H]1c1ccc(CO)cc1`, for which the z-score in [1] was 0.306; in assay [2], 0.325 (inactive); in [3] it was -0.472 (inactive); in assay [5], 0.388 (inactive); in assay [6], -0.826 (inactive); in assay [7], 0.232 (inactive). Further, the z-score in [8] is 0.0239 (inactive); in assay [9] it was -0.682. Moreover, the composite z-score was -0.165 (inactive) in assay [4] and -0.165 in [10].
In the case of `COCC1=C2[C@@H](CCc3ccccc3)OB(O)C[C@@H]2n2c(=O)n(-c3ccccc3)c(=O)n2C1`, the z-score in [1] was 0.0883; in assay [2], -1.24 (inactive); in [3], -0.177 (inactive); in assay [5] it was 0.248 (inactive); in [6], -0.352 (inactive); in assay [7], 0.969 (inactive). Besides, the z-score in assay [8] is 0.545 (inactive); in [9], 0.0549. Moreover, the composite z-score in assay [4] was 0.653 (inactive); in assay [10], 0.698.
For the molecule `CCOC(=O)[C@H](Cc1ccccc1)NC(=O)CCC1CC(OC(=O)NCc2ccc3c(c2)OCO3)CC2(CCCC(COC(=O)NCc3cccc(C(F)(F)F)c3)O2)O1` (stereo not given in full), the z-score in assay [1] is -0.302; in [2] it was -1.17 (inactive); in assay [3], 1.12 (inactive); in [5] it was -0.813 (inactive); in assay [6], 0.234 (inactive); in [7], -1.21 (inactive). Also, the z-score in assay [8] is -0.793 (inactive); in assay [9], 0.352. Moreover, the composite z-score in assay [4] is -2.76 (inactive); in assay [10], 0.309.
For `CC(CCN1CCCCc2nc(C)c(C)cc21)=NOC(C)CN1CCCCc2nc(C)c(C)cc21` (stereo not given), the z-score in assay [1] was 0.149; in assay [2] it was -0.211 (inactive); in [3], -0.29 (inactive); in assay [5], 0.216 (inactive); in [6], 0.596 (inactive); in assay [7] it was 0.5 (inactive). In addition, the z-score is -0.024 (inactive) in [8] and 0.643 in assay [9]. The composite z-score is 0.159 (inactive) in assay [4] and 0.24 in assay [10].
Turning to `COc1ccc(O[C@H]2C=C[C@@H](c3ccccc3)O[C@@H]2COC(=O)CCC(C)=NOCC[C@@H]2C=C[C@H](OC(C)=O)[C@@H](COC(C)=O)O2)cc1`, the z-score in [1] was 0.453; in assay [2] it was 1.51 (inactive); in assay [3] it was 0.595 (inactive); in [5] it was -0.455 (inactive); in [6], 0.893 (inactive); in assay [7], 0.265 (inactive). Further, the z-score in assay [8] was -0.0862 (inactive); in [9], 0.485. Besides, the values for the composite z-score in assay [4] and in assay [10] were -0.64 (inactive) and 0.388, respectively.
